The values that follow come from the supplement of paper PMC10849652.

Targets with a hit are over-represented here; the source holds about 7,900 in all. About 0.6% of all pairs of compound and target were hits. A number with no mark means an inactive call.

What all share (experiment): log2 fold change, soluble protein after heating vs DMSO (PISA); higher = thermal stabilisation; K562 cells, 10 uM, 30 min; active = over 0.2 and 3.5 SD of the protein, either way, in both replicates (recomputed)
Compound in assay [1]: CC[C@@H]1C(=O)N(C)c2cnc(Nc3ccc(C(=O)NC4CCN(C)CC4)cc3OC)nc2N1C1CCCC1
In outline:
(§1)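 K562 cells at 2×10^6 cells/mL were treated for 30 min with 10 μM compound, and aliquots were heated for 3 min over 48°C-58°C before pooling. Extraction used PBS with 0.5% NP-40 at 4°C, and soluble protein was the supernatant after 21,000xg for 90 min, measured by TMTpro 16plex LC-MS/MS with channel sums equalised. Thermal stability values, relative to control samples and from duplicates, are log2 fold changes.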

Compound in assay [2]: CC[C@@H]1C(=O)N(C)c2cnc(Nc3ccc(C(=O)N[C@H]4CC[C@H](N5CCN(CC6CC6)CC5)CC4)cc3OC)nc2N1C(C)C [volasertib]
The gist of the method:
as §1

Compound in assay [3]: CC[C@H](C)N1C=C(C2=C(C=C(C=C21)C3=CN=C(C=C3)N4CCNCC4)C(=O)NCC5=C(C=C(NC5=O)C)C)C
In outline:
as §1

Compound in assay [4]: CC[C@H](C)[C@@H](C(=O)N[C@@H]([C@@H](C)O)C(=O)N[C@@H](CC(C)C)C(=O)[C@]1(CO1)C)NC(=O)[C@H]([C@@H](C)CC)N(C)C(=O)C [epoxomicin]
In outline: as §1

Compound in assay [5]: CCn1c(C(=O)N(C2CC2)C2CC2)cc2c3c(ncn3C)c(Nc3cc(C)n(C)n3)nc21
The gist of the method:
as §1

Compound in assay [6]: CCn1cc(-c2ccnc3[nH]c(-c4cccc(CN(C)C)c4)cc23)c(-c2ccc(NC(=O)N(C)C)cc2)n1
In outline:
as §1

Compound in assay [7]: CN(C)CC(=O)Nc1ccc2[nH]c(=O)c3ccccc3c2c1
In outline:
as §1

Compound in assay [8]: CN(CCOC1=CC=C(C=C1)C[C@H]2C(=O)NC(=O)S2)C3=CC=CC=N3 (racemic) [rosiglitazone]
In outline:
as §1

Compound in assay [9]: CN1C2=C(C3=C1C(=O)N(N=C3)CC4=CC(=CC=C4)N)SC(=C2)S(=O)C
The gist of the method:
as §1

Compound in assay [10]: CN1CCC(CNc2ccc3ncc(-c4cccc(OC(F)(F)F)c4)n3n2)CC1
In outline:
as §1

Sequence of UniProt Q9NRH2 (Q9NRH2 whole entry, looked up): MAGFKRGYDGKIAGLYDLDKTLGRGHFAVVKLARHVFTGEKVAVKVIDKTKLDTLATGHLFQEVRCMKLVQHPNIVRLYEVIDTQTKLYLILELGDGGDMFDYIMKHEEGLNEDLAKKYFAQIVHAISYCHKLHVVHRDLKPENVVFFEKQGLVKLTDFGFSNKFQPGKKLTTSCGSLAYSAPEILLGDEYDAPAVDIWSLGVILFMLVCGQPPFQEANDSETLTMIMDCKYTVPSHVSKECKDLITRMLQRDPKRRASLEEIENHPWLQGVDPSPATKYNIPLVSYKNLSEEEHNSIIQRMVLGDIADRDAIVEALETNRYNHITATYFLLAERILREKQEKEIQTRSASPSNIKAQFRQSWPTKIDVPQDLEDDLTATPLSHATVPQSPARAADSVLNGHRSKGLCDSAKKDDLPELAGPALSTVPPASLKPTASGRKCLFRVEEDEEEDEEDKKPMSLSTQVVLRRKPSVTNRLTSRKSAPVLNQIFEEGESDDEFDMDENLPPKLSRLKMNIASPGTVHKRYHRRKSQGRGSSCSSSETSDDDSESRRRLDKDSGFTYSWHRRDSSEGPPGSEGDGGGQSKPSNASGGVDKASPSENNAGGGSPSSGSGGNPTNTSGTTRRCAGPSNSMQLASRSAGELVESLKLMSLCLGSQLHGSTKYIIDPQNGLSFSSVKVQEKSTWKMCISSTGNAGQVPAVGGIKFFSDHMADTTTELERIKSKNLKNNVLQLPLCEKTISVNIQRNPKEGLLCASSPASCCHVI
Sequence of UniProt P20226 (P20226 whole entry, looked up): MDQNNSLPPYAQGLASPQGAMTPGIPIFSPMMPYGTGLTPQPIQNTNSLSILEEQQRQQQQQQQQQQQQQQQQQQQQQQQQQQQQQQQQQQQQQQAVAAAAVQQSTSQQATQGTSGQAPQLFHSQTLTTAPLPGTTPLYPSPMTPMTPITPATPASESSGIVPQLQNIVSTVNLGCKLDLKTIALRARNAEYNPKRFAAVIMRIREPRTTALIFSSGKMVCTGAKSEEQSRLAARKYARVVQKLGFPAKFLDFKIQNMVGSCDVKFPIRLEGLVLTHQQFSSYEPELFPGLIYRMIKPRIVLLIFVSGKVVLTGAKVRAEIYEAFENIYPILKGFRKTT
Sequence of UniProt Q9P016 (Q9P016 whole entry, looked up): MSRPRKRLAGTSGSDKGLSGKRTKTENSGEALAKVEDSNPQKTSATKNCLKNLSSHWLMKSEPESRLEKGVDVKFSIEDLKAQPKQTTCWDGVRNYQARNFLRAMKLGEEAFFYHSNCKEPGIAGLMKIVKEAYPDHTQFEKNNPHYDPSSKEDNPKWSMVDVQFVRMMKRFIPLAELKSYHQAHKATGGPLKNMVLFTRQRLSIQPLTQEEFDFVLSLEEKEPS
Sequence of UniProt Q9BUA3 (Q9BUA3 whole entry, looked up): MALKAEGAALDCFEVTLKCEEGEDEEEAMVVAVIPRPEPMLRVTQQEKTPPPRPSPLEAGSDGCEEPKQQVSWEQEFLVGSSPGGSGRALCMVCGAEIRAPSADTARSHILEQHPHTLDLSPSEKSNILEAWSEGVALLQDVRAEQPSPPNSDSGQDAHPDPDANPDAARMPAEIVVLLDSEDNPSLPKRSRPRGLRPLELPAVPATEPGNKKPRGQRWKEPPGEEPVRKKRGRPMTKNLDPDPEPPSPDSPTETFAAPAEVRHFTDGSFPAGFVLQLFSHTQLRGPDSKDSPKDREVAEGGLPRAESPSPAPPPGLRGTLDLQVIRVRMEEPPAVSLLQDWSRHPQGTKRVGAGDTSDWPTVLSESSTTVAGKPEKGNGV
Sequence of UniProt Q969S0 (Q969S0 whole entry, looked up): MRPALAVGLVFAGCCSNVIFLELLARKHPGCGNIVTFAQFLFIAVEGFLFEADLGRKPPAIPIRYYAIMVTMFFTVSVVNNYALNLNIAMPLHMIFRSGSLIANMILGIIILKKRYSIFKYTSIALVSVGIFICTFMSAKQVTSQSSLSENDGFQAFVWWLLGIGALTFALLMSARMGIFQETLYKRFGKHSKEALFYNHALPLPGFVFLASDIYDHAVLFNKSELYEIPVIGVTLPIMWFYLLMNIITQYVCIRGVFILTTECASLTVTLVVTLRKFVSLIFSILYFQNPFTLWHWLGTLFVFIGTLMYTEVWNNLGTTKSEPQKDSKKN
Sequence of UniProt Q9C0B7 (Q9C0B7 whole entry, looked up): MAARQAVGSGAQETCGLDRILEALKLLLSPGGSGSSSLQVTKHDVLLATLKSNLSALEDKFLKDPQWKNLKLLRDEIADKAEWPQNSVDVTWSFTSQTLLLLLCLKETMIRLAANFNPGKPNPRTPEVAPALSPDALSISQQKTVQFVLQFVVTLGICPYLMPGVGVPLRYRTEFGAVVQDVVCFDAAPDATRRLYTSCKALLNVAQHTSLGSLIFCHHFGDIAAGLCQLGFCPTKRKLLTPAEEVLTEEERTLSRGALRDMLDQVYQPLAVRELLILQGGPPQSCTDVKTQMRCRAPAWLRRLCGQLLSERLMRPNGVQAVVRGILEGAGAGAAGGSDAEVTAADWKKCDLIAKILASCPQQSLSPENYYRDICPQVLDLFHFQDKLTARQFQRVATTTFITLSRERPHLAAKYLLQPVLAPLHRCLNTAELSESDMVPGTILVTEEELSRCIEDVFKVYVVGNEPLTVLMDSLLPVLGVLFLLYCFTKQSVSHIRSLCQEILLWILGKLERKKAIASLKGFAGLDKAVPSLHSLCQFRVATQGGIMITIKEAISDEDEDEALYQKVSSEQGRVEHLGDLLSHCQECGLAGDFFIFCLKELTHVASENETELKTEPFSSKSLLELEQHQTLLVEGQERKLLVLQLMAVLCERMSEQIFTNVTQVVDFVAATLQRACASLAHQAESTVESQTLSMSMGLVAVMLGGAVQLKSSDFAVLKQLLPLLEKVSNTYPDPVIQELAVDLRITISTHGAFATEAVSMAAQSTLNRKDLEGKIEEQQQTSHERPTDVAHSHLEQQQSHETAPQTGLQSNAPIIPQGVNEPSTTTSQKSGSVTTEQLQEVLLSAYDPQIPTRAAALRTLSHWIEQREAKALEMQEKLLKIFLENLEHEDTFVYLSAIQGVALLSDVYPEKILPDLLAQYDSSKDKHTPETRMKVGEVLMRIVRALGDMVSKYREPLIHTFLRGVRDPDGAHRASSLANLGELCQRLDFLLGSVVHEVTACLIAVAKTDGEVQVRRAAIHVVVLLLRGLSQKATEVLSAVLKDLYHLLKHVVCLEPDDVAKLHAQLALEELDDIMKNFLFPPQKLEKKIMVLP
Sequence of UniProt Q96BZ9 (Q96BZ9 whole entry, looked up): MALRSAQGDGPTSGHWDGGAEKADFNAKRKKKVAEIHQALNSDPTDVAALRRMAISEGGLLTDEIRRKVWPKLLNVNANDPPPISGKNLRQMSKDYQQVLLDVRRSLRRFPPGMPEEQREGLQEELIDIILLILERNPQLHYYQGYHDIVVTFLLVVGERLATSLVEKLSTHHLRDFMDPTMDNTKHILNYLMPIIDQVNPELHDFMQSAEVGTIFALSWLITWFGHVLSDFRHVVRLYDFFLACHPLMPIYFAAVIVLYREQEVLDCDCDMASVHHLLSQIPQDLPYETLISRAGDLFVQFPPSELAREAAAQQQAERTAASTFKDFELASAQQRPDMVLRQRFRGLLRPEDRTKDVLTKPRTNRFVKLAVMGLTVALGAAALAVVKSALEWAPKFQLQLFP
Sequence of UniProt Q96NT5 (Q96NT5 whole entry, looked up): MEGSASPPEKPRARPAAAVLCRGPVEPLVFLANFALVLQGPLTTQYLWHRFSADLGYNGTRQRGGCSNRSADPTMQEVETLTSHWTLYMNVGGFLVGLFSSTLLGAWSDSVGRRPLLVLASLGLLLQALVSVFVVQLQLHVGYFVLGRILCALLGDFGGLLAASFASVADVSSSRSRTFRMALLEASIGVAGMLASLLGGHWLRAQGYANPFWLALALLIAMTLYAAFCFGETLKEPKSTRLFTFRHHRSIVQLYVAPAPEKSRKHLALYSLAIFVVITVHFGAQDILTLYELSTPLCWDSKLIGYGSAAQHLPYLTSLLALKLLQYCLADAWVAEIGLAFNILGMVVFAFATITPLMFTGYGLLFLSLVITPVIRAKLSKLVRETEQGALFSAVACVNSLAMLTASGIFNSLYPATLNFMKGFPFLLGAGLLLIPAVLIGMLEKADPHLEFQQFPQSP
Sequence of UniProt P42229 (P42229 whole entry, looked up): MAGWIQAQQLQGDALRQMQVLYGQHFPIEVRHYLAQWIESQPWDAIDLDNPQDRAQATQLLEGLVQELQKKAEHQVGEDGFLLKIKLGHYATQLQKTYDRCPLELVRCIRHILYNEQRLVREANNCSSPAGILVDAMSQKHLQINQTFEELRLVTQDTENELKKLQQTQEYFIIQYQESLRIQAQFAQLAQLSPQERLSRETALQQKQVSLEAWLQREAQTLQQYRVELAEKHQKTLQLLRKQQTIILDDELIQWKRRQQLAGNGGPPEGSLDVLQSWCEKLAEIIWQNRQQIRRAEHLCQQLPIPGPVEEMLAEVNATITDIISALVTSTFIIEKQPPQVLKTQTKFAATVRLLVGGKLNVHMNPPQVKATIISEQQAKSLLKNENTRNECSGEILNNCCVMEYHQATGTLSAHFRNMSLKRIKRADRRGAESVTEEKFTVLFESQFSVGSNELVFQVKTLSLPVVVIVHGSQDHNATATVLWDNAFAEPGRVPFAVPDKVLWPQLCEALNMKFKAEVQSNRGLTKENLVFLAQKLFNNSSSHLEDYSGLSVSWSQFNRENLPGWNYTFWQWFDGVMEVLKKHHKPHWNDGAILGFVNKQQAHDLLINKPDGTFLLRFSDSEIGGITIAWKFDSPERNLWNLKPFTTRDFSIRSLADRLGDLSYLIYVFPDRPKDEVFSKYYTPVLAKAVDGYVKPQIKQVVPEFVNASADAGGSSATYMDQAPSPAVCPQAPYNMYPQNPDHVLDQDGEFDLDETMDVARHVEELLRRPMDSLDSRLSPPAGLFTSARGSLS

As to THYN1 (UniProt Q9P016), the log2 fold change in assay [1] was 0.059; in assay [2] it was 0.09; in assay [3], 0.048; in assay [4], 0.016; in assay [5] it was 0.072; in assay [6], -0.04. The log2 fold change in assay [7] is -0.004; in assay [8] it was 0.001; in [9], -0.09; in [10], 0.09.

In the case of SLC30A7 (UniProt Q8NEW0), the log2 fold change in [1] was 0.016; in assay [2], -0.074; in assay [3] it was -0.041; in assay [4] it was -0.034; in assay [5], -0.007; in assay [6], 0.032. In addition, the log2 fold change is 0.014 in assay [7], 0.053 in assay [8], -0.05 in assay [9] and 0.091 in assay [10].

For TBC1D20 isoform 3 (UniProt Q96BZ9), the log2 fold change in [1] was 0.273; in assay [2], -0.153; in [3], 0.07; in assay [4], 0.068; in assay [5], -0.111; in [6], 0.028. Also, the log2 fold change was 0.04 in [7], -0.03 in assay [8] and 0.046 in assay [10].

Regarding TBP (UniProt P20226), the log2 fold change was 0.087 in assay [1]; 0.073 in assay [2]; 0.095 in [3]; -0.332 in assay [4]; -0.227 in assay [7]; -0.035 in [8]. Besides, in assay [9], the log2 fold change is 0.001.

SPINDOC (UniProt Q9BUA3): the log2 fold change in [1] was -0.131; in [2] it was -0.178; in assay [3] it was -0.243; in assay [4] it was 0.071; in assay [5], -0.094; in assay [6], 0.105. The log2 fold change in assay [7] was 0.074; in assay [8] it was -0.041; in [9], -0.222; in [10] it was -0.02.

With TANGO6 (UniProt Q9C0B7), the log2 fold change was 0.276 in [1]; -0.375 (active) in assay [2]; 0.052 in assay [3]; 0.035 in assay [4]; -0.165 in [5]; 0.037 in assay [8]. For the same target, the log2 fold change in assay [9] is 0.006.

As for TCERG1 (UniProt O14776), the log2 fold change in assay [1] is -0.145; in assay [2], -0.445 (active); in assay [3], 0.133; in assay [4], 0.116; in [5], -0.076; in assay [6], -0.032. Also, the log2 fold change in assay [7] was 0.135; in assay [8], 0.071; in assay [9], -0.038; in assay [10], -0.136.

For STAT5A (UniProt P42229), the log2 fold change in assay [1] is -0.225; in assay [2] it was -0.633 (active); in [3] it was 0.121; in assay [4], 0.072; in assay [5], -0.072; in assay [6], 0.041. The log2 fold change in [7] was 0.074; in [8], 0.056; in assay [9], -0.005; in [10], -0.109.

With SNRK (UniProt Q9NRH2), the values for the log2 fold change in [1], in [2] and in assay [9] were -0.157, -0.085 and -0.011, respectively.

For the target SLC46A1 (UniProt Q96NT5), the log2 fold change is 0.156 in assay [1]; -0.072 in [5]; -0.072 in assay [6]; -0.041 in [7]; 0.087 in [10].

For SPIRE1 (UniProt Q08AE8), the log2 fold change in [1] is 0.125; in [3], -0.181; in assay [4], -0.238; in [5], -0.069; in assay [6] it was -0.116; in [7], -0.056. The log2 fold change in assay [8] is -0.002; in assay [10], -0.026.

Turning to SLC39A1 (UniProt Q9NY26), the figures for the log2 fold change in [5], in assay [6] and in assay [10] were -0.09, -0.014 and -0.051, respectively.

Take SSBP4 (UniProt U3KPY3): the log2 fold change in assay [7] was 0.049.

Consider SLC35B4 (UniProt Q969S0), for which the log2 fold change was -0.003 in assay [1]; -0.041 in assay [3]; 0.044 in assay [4]; 0.042 in assay [5]; -0.134 in [7]; 0.005 in assay [8].

In the case of SSB (UniProt E7ERC4), the log2 fold change is -0.076 in assay [6], -0.154 in [7], -0.34 in [9] and 0.266 in [10].

As for SP2 (UniProt Q02086), the log2 fold change in [1] was -0.289; in [9], 0.372.

Turning to STARD3 (UniProt Q14849), the log2 fold change was 0.115 in assay [2]; 0.091 in assay [3]; -0.019 in assay [4]; 0.053 in assay [5]; 0.039 in [6]; -0.037 in [7]. In addition, the log2 fold change was 0.024 in [8], -0.064 in assay [9] and -0.386 (active) in [10].

In the case of SMARCB1 (UniProt Q12824), the log2 fold change in assay [1] was -0.058; in assay [6], 0.053; in [7] it was -0.116; in assay [9] it was 0.127; in assay [10] it was -0.222.

Turning to TK1 (UniProt K7ERV3), the log2 fold change in assay [2] was 0.055; in assay [3] it was -0.163; in assay [4], 0.007; in assay [6], -0.014; in assay [7], 0.084; in assay [8] it was 0.035. The values for the log2 fold change in [9] and in assay [10] were -0.024 and 0.005, respectively.

As for SYK (UniProt P43405), the log2 fold change in [2] was 0.196; in [4] it was 0.022; in assay [5], -0.021; in [7], -0.085; in assay [8] it was -0.006; in assay [9] it was -0.052.

Take TDP1 (UniProt Q9NUW8): the log2 fold change in assay [5] is -0.11.
